Measurements: PubChem BioAssay (NCATS)
Inconclusive results are not listed. Active and inactive are the calls of the source. Calls follow the shape of the dose curve; as a rule, active = well fitted curve in the direction sought with a large enough effect; inconclusive = small, poorly fitted or top-dose-only effect, or another doubt; inactive = no such curve, though single readings can be large; an effect the other way counts as inactive or inconclusive.

What was measured:
[1] = Quantitative High-Throughput drug screen in 47 multiple myeloma cell lines against the NCATS MIPE library collection: JIM1_ECACC cell viability assay (AID 1918964)
In short: (§1)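 Primary qHTS used for cherry-picking: cells at 500/well, library compounds for 48 h (37C, 5% CO2), luminescent ATP assay.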

[2] = Quantitative High-Throughput drug screen in 47 multiple myeloma cell lines against the NCATS MIPE library collection: H1112_PLB cell viability assay (AID 1918967; also: nearly all actives have a fitted effect of over 30% in size)
In short: as §1

[3] = Quantitative High-Throughput drug screen in 47 multiple myeloma cell lines against the NCATS MIPE library collection: Karpas25_ECACC cell viability assay (AID 1918968; also: nearly all actives have a fitted effect of over 35% in size)
In short: as §1

[4] = Quantitative High-Throughput drug screen in 47 multiple myeloma cell lines against the NCATS MIPE library collection: KMS27_JCRB cell viability assay (AID 1918970); also: nearly all actives have a fitted effect of over 30% in size
In short: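 Myeloma cells (500 per well) were exposed to MIPE 4.0 compounds for 48 h at 37 °C, 5% CO2; viability was read as ATP luminescence with CellTiter-Glo, normalized to DMSO-only (100%) and media-only (0%) wells.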

[5] = Quantitative High-Throughput drug screen in 47 multiple myeloma cell lines against the NCATS MIPE library collection: KMS12PE_JCRB cell viability assay (AID 1918972); also: nearly all actives have a fitted effect of over 30% in size
In short: (§2)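 Viability readout: CellTiter-Glo luminescence following 5 min room-temperature incubation with reagent. Prior exposure: 48 h, 37C, humidified 5% CO2, 500 cells per well.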

[6] = Quantitative High-Throughput drug screen in 47 multiple myeloma cell lines against the NCATS MIPE library collection: KMS26_JCRB cell viability assay (AID 1918975); also: nearly all actives have a fitted effect of over 45% in size
In short: (§3)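 Luminescent ATP measurement with CellTiter-Glo gives viability, scaled between DMSO-only wells (100%) and media-only wells (0%). Cells, 500 per well, faced library compounds for 48 hours at 37C.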

[7] = Quantitative High-Throughput drug screen in 47 multiple myeloma cell lines against the NCATS MIPE library collection: MOLP8_DSMZ cell viability assay (AID 1918977); also: nearly all actives have a fitted effect of over 45% in size
In short: (§4)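 Cells were exposed to library compounds for 48 hours, after which ATP was measured by CellTiter-Glo. Signal was taken as median relative luminescence units.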

[8] = Quantitative High-Throughput drug screen in 47 multiple myeloma cell lines against the NCATS MIPE library collection: NCIH929_DSMZ cell viability assay (AID 1918978); also: nearly all actives have a fitted effect of over 35% in size
In short: as §4

[9] = Quantitative High-Throughput drug screen in 47 multiple myeloma cell lines against the NCATS MIPE library collection: OCIMY1_PLB cell viability assay (AID 1918979); also: nearly all actives have a fitted effect of over 35% in size
In short: as §4

[10] = Quantitative High-Throughput drug screen in 47 multiple myeloma cell lines against the NCATS MIPE library collection: MM1R_ATCC cell viability assay (AID 1918981); also: nearly all actives have a fitted effect of over 35% in size
In short: as §4

[11] = Quantitative High-Throughput drug screen in 47 multiple myeloma cell lines against the NCATS MIPE library collection: KMS28PE_JCRB cell viability assay (AID 1918983); also: nearly all actives have a fitted effect of over 35% in size
In short: as §4

[12] = Quantitative High-Throughput drug screen in 47 multiple myeloma cell lines against the NCATS MIPE library collection: JJN3_DSMZ cell viability assay (AID 1918966; also: nearly all actives have a fitted effect of over 50% in size)
In short: as §1

[13] = Quantitative High-Throughput drug screen in 47 multiple myeloma cell lines against the NCATS MIPE library collection: KMS12BM_JCRB cell viability assay (AID 1918971); also: nearly all actives have a fitted effect of over 35% in size
In short: as §3

[14] = Quantitative High-Throughput drug screen in 47 multiple myeloma cell lines against the NCATS MIPE library collection: LP1_DSMZ cell viability assay (AID 1918982); also: nearly all actives have a fitted effect of over 35% in size
In short: as §4

[15] = Quantitative High-Throughput drug screen in 47 multiple myeloma cell lines against the NCATS MIPE library collection: MM1S_ATCC cell viability assay (AID 1918980); also: nearly all actives have a fitted effect of over 45% in size
In short: as §4

[16] = Quantitative High-Throughput drug screen in 47 multiple myeloma cell lines against the NCATS MIPE library collection: L363_DSMZ cell viability assay (AID 1918984); also: nearly all actives have a fitted effect of over 40% in size
In short: as §4

[17] = Quantitative High-Throughput drug screen in 47 multiple myeloma cell lines against the NCATS MIPE library collection: INA6_PLB cell viability assay (AID 1918965; also: nearly all actives have a fitted effect of over 55% in size)
In short: as §2

[18] = Quantitative High-Throughput drug screen in 47 multiple myeloma cell lines against the NCATS MIPE library collection: MMM1_PLB cell viability assay (AID 1918976); also: nearly all actives have a fitted effect of over 35% in size
In short: as §4

[19] = Quantitative High-Throughput drug screen in 47 multiple myeloma cell lines against the NCATS MIPE library collection: KMS21BM_JCRB cell viability assay (AID 1918974); settings: ATP luminescence, 48 h; viability: at 45.8 µM (top of the series) unless noted
In short: as §1

[20] = Quantitative High-Throughput drug screen in 47 multiple myeloma cell lines against the NCATS MIPE library collection: KMS20_JCRB cell viability assay (AID 1918973); also: nearly all actives have a fitted effect of over 45% in size
In short: as §1
Potency is read from the fitted curve at half-maximal effect.

CCc1ccc(CCOc2ccc(CC3SC(=O)NC3=O)cc2)nc1 (stereo unspecified)
inactive: Potency [1] | Potency [2] | Potency [3] | Potency [4] | Potency [5] | Potency [6] | Potency [7] | Potency [8] | Potency [9] | Potency [10] | Potency [11]

Cc1cnc(NC(=O)C2=C(O)c3ccccc3S(=O)(=O)N2C)s1
inactive: Potency [1] | Potency [12] | Potency [2] | Potency [3] | Potency [4] | Potency [13] | Potency [6] | Potency [7] | Potency [8] | Potency [9] | Potency [10] | Potency [14] | Potency [11]

CN(C)c1ccc(C2Nc3ccc4ccccc4c3C3=C2C(=O)CC(C)(C)C3)cc1Br (stereo unspecified)
active: Potency [1] 0.0019 µM | Potency [12] 11.8 µM | Potency [2] 5.26 µM | Potency [3] 5.9 µM | Potency [5] 5.9 µM | Potency [6] 16.6 µM | Potency [11] 23.5 µM
inactive: Potency [15] | Potency [16]

CN1CCN(CCCN2c3ccccc3Sc3ccc(C(F)(F)F)cc32)CC1
inactive: Potency [1] | Potency [13] | Potency [5] | Potency [6] | Potency [10] | Potency [14]
active: Potency [17] 9.35 µM | Potency [2] 7.43 µM | Potency [3] 4.18 µM | Potency [8] 2.09 µM | Potency [15] 1.05 µM

CCn1c(-c2nonc2N)nc2cnc(Oc3cccc(NC(=O)c4ccc(OCCN5CCOCC5)cc4)c3)cc21
active: Potency [1] 5.9 µM | Potency [17] 2.64 µM | Potency [3] 2.35 µM | Potency [4] 8.33 µM | Potency [5] 5.9 µM | Potency [18] 10.5 µM | Potency [8] 9.35 µM | Potency [15] 18.7 µM | Potency [10] 16.6 µM | Potency [14] 14.8 µM | Potency [16] 8.33 µM

Cc1cccc(-c2[nH]c(C(C)(C)C)nc2-c2ccc3nccnc3c2)n1
active: Potency [1] 6.62 µM | Potency [2] 5.26 µM | Potency [3] 1.32 µM | Potency [4] 2.96 µM | Potency [13] 20.9 µM | Potency [5] 4.69 µM | Potency [8] 16.6 µM | Potency [10] 20.9 µM | Potency [16] 1.87 µM

CCn1cc(C(=O)O)c(=O)c2cc(F)c(N3CCNC(C)C3)c(F)c21 (stereo unspecified)
inactive: Potency [1] | Potency [17] | Potency [2] | Potency [3] | Potency [4] | Potency [13] | Potency [5] | Potency [6] | Potency [7] | Potency [8] | Potency [9] | Potency [10] | Potency [14] | Potency [11] | Potency [16]

NS(=O)(=O)c1cc2c(cc1Cl)NC=NS2(=O)=O
inactive: Potency [1] | Potency [2] | Potency [3] | Potency [4] | Potency [5] | Potency [6] | Potency [7] | Potency [10] | Potency [14] | Potency [11] | Potency [16]
active: viability [19] 201%

CN(C)c1ccc(Nc2nc(N)n(C(=O)c3c(F)cccc3F)n2)cc1
active: Potency [1] 18.7 µM | Potency [17] 1.87 µM | Potency [3] 26.4 µM | Potency [4] 23.5 µM | Potency [5] 16.6 µM | Potency [19] 2.35 µM | Potency [8] 26.4 µM | Potency [15] 14.8 µM | Potency [10] 18.7 µM | Potency [14] 16.6 µM | Potency [16] 20.9 µM
inactive: Potency [9]

COCCNCCCn1c(C(=O)CF)c(-c2ccc(C)cc2)c2c(N)ncnc21
inactive: Potency [1] | Potency [5] | Potency [6] | Potency [8] | Potency [11]
active: Potency [17] 16.6 µM | Potency [10] 2.64 µM | Potency [14] 7.43 µM

COc1ccc([C@@H]2CC(=O)c3c(O)cc(O[C@@H]4O[C@H](CO[C@@H]5O[C@@H](C)[C@H](O)[C@@H](O)[C@@H]5O)[C@@H](O)[C@H](O)[C@@H]4O)cc3O2)cc1O
inactive: Potency [1] | Potency [2] | Potency [3] | Potency [4] | Potency [13] | Potency [5] | Potency [8] | Potency [9] | Potency [10] | Potency [14] | Potency [11] | Potency [16]

CNC(=O)c1ccc(C)c(-n2c(C)cc(OCc3ccc(F)cc3F)c(Br)c2=O)c1
active: Potency [1] 23.5 µM | Potency [17] 16.6 µM | Potency [2] 7.43 µM | Potency [3] 8.33 µM | Potency [13] 20.9 µM | Potency [5] 18.7 µM | Potency [18] 18.7 µM | Potency [8] 5.9 µM

O=C(NOC[C@H](O)CO)c1ccc(F)c(F)c1Nc1ccc(I)cc1F
active: Potency [1] 1.66 µM | Potency [17] 0.0332 µM | Potency [2] 0.0148 µM | Potency [4] 0.0105 µM | Potency [19] 0.0296 µM | Potency [8] 0.059 µM | Potency [15] 16.6 µM | Potency [11] 2.96 µM
inactive: Potency [6] | Potency [9] | Potency [14]

COc1ccc(-c2ccc3c(N4CCOCC4)nc(N4C[C@@H](C)O[C@@H](C)C4)nc3n2)cc1CO
active: Potency [1] 0.0332 µM | Potency [17] 5.9 µM | Potency [12] 1.87 µM | Potency [3] 0.743 µM | Potency [4] 0.187 µM | Potency [13] 0.0833 µM | Potency [5] 2.35 µM | Potency [20] 0.235 µM | Potency [19] 0.833 µM | Potency [6] 2.96 µM | Potency [7] 1.05 µM | Potency [8] 0.187 µM | Potency [9] 4.69 µM | Potency [15] 0.469 µM | Potency [10] 0.833 µM | Potency [14] 0.059 µM | Potency [11] 0.187 µM | Potency [16] 0.235 µM

COc1ccc(-c2oc3cc(OC)ccc3c2C(=O)c2ccc(C#N)cc2)cc1
active: Potency [1] 6.62 µM | Potency [4] 2.09 µM | Potency [5] 10.5 µM | Potency [19] 1.32 µM | Potency [15] 10.5 µM | Potency [16] 3.32 µM
inactive: Potency [17] | Potency [6] | Potency [7] | Potency [10] | Potency [11]
